# APOBEC3A inh = blocks human APOBEC3A ssDNA deamination | P31941 | inhibition, % at 20 µM | 330,000 tested, 0.41% active | AID 493011 | recombinant A3A, FAM/TAMRA ssDNA deamination fluorescence;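 active = at least 40% inhibition at 20 µM here, with at most 30% in a related deaminase screen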
# Target sequence (P31941 whole entry, looked up): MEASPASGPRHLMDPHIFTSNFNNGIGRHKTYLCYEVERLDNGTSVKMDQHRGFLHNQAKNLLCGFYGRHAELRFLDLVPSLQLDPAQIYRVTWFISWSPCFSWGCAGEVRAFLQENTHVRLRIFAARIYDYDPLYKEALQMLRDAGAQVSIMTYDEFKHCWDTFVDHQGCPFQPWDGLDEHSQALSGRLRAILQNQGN
# GRK2 inh = human GRK2 inhibition via aptamer displacement | bead flow cytometry, FAM-aptamer displacement from GRK2 | inhibition of aptamer binding, % at 10 µM | 330,000 tested, 0.59% active | AID 488847 | P25098;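 active = inhibition of aptamer binding above 40%, roughly 3 SD of noise, on plates passing a quality check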;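 also: median bead fluorescence of bound FAM aptamer so fluorescent compounds give negative values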
# APOBEC3G inh = APOBEC3G (human) deaminase inhibition. inhibition, % at 20 µM. 330,000 tested, 0.28% active. Q9HC16. recombinant A3G, ssDNA deamination FAM/TAMRA fluorescence;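 active = inhibition of at least 40% at 20 µM, with no more than 30% in the related APOBEC3A deaminase screen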
# Target sequence (Q9HC16 whole entry, looked up): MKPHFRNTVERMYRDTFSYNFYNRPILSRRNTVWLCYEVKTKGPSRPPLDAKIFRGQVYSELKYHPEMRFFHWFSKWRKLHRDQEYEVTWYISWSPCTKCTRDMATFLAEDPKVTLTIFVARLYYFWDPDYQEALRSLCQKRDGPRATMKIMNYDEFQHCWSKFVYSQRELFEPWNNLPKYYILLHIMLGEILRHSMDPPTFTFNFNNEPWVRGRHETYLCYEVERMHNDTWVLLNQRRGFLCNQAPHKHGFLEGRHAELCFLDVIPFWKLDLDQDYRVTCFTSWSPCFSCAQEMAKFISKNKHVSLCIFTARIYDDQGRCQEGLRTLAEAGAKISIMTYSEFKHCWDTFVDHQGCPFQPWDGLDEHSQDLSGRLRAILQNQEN
# VLA-4 inh = inhibition in a human VLA-4 binding assay; VLA-4 expressing cells, ligand binding flow cytometry; inhibition, % (about 7 µM as worked out from the volumes in the protocol); 330,000 tested, 0.2% active; AID 2557; in the data active = inhibition above about 50%
# VLA-4 mod pick = human VLA-4 allosteric modulation in cherry picked compounds. shares compounds with VLA-4 inh. U937 cells, HUTS-21 LIBS mAb binding, flow cytometry; LDV ligand present at threefold Kd. inhibition, % at 6.7 µM. 1,300 tested, 2% active; in the data active = inhibition above about 40%
# Numbers stand for hits; n = inactive; x = no result shown; ! = a repeat was not active. A selection: hits, their analogues and other compounds. The true share with any hit is near 1.4%.
SMILES,APOBEC3A inh,GRK2 inh,APOBEC3G inh,VLA-4 inh,VLA-4 mod pick
O=C1COc2ccc(N3C(=O)c4ccccc4C3=O)cc2N1,n,n,n,52,n
CC(=O)Nc1ccc(S(=O)(=O)Nc2nnc(C(C)(C)C)s2)cc1,n,n,n,n,x
CN(C(=O)COC(=O)COc1ccccc1Cc1ccccc1)c1ccccc1,n,n,n,n,x
COc1ccc(-c2sc3ccccc3c2-c2ccc(OCCN(C)C)cc2)cc1,n,n,n,67.0,44.4
NC(=O)CN1C(=O)C(=O)N(Cc2ccccc2)C1=O,n,n,n,n,n
CCN(CC)CCNC(=O)COc1ccc(OC)cc1,n,n,n,57.1!,n
CCOC(=O)Cc1nnc(Nc2cccc(O)c2)c2ccccc12,n,n,n,89,n
CCN(C[C@H]1N[C@@](Cc2ccccc2)(C(=O)OC)[C@H]2C(=O)N(Cc3ccccc3)C(=O)[C@@H]12)C(=O)COC,n,n,n,n,n
CCOC(=O)c1c(-c2ccccc2)csc1NC(=O)CCN1C(=O)c2ccccc2C1=O,n,n,n,n,n
CCOC(=O)C1(CCOc2ccccc2)CCN(Cc2ccc(OC)c(COC)c2)CC1,n,n,n,n,x
CCC(=O)c1cn(CC(=O)Nc2cccc(C)c2C)c2ccccc12,n,n,n,n,n
COc1ccc(CN(C(=O)/C=C/C(=O)c2ccc(OC)cc2O)C(C(=O)NC2CCCCC2)c2ccncc2)cc1 (stereo not drawn),n,n,n,n,x
Cc1ccc(S(=O)(=O)N(CC(=O)N=Nc2c(O)[nH]c3ccccc23)c2ccc(C)c(C)c2)cc1,x,n,x,n,x
O=C(c1cc(-c2ccncc2)nc2ccccc12)N1CCN(c2ncccn2)CC1,n,n,n,n,n
c1ccc(OCCCn2nnc(-c3ccncc3)n2)cc1,n,n,n,n,x
COc1ccc(OC)c(/C=N/c2c(-c3ccc(O)c(OC)c3)nc3ccccn23)c1,n,n,n,51,n
Cc1[nH]nc2c1C1(CCOC1C)C(C#N)=C(N)O2 (stereo not drawn),n,n,n,n,x
CCOC(=O)Cn1nnnc1CN(Cc1ccccc1)Cc1cc2cc(CC)ccc2[nH]c1=O,n,n,n,70.8,n
COc1ccc(CC(=O)N/N=C(\C)c2cccc(NC(=O)C3CC3)c2)cc1,n,x,n,x,x
O=C(CSc1nnc(Nc2ccccc2)s1)NN1C(=O)NC2(CCCCC2)C1=O,n,n,n,n,n
O=C(Nc1ccccc1)Nc1cccc2cccnc12,n,n,n,69.4,n
O=c1c2cc(N3CCOCC3)ccc2[nH]c(=S)n1Cc1cccc(Cl)c1,n,n,n,n,x
CCSc1nnc2c(n1)OC1(CCCC1)Nc1ccccc1-2,n,n,n,55,n
COc1ccccc1-c1cc(C(F)(F)F)nc(S(=O)(=O)CCCC(=O)NC(C)C)n1,n,n,n,n,x
CC(=O)Nc1cc(OC(=O)c2ccco2)cc(OC(=O)c2ccco2)c1,n,n,n,n,x
SMILES,APOBEC3A inh,GRK2 inh,APOBEC3G inh,VLA-4 inh,VLA-4 mod pick
COc1ccc(NC(=O)CSc2ccc3nnc(-c4ccccn4)n3n2)cc1,n,n,n,n,x
CCCn1cnc2cc(NCc3cccc(OC)c3O)ccc21,n,n,n,n,x
COc1cc(C(=O)OCC(=O)NC2CCCCC2)cc(OC)c1OC,n,n,n,n,n
CCCNC(=O)C(Cc1ccccc1)NC(=O)c1ccc(C(C)(C)C)cc1 (stereo not drawn),n,n,n,n,x
CCCc1cc(=O)[nH]c(SCC(=O)Nc2nc3ccc(OCC)cc3s2)n1,n,n,n,51,n
Nc1ccc(NS(=O)(=O)c2ccccc2)cc1,n,n,n,n,n
NC(=O)C1CCN(C(c2ccccc2F)c2nnnn2Cc2ccco2)CC1 (stereo not drawn),n,n,n,n,x
CC(C)C(c1nnnn1CCc1ccccc1)N1CCC(C(N)=O)CC1 (stereo not drawn),n,n,n,n,x
CS(=O)(=O)c1ccc2nc(NC(=O)c3ccco3)sc2c1,n,n,n,n,x
Cc1ccc(S(=O)(=O)N(C)C)cc1NC(=O)c1cc(S(=O)(=O)N2CCCCC2)ccc1N1CCOCC1,n,x,n,x,n
CCCCNc1cc(NC(C)=O)cc2cc(OC)c(OC)cc12,n,n,n,n,x
CC(C)C(NS(=O)(=O)c1ccc2c(c1)oc(=O)n2C)C(=O)N1CCN(c2ccccc2F)CC1 (stereo not drawn),n,n,n,53,n
Cc1ccc2c(c1)/C(=C/c1ccccc1F)C(=O)N2,n,n,n,n,n
O=C(c1ccco1)N1CCN(C(=O)c2cc(-c3ccccn3)nc3ccccc23)CC1,n,n,n,n,n
CC1CCN(c2nc3ccc(C(=O)NCCCN4CCCCC4C)cc3s2)CC1 (stereo not drawn),n,n,n,n,n
S=c1[nH]nc(-c2ccco2)n1/N=C/c1cccc(Cl)c1,n,n,n,n,x
O=C(Nc1ccccc1Cl)Nc1ccccc1Cl,n,n,n,n,n
Cc1nn(C)c(C)c1CNC(=O)Nc1ccc(Cl)cc1,n,n,n,n,x
COc1ccc(C(=O)C2CCN(C(=O)c3ccc(C)cc3)CC2)cc1,n,n,n,n,x
CCOC(=O)C1CCCN(S(=O)(=O)c2cc3[nH]c(=O)c(=O)[nH]c3cc2C)C1 (stereo not drawn),n,n,n,50.4,n
CCN(CC)Cc1cc(C(=O)O)c(C)o1,n,n,n,n,x
Nc1ncnc2c1nc(Br)n2[C@@H]1O[C@@H]2COP(=O)(O)O[C@H]2[C@H]1O,n,n,n,53.6,n
CC(=O)NC(=S)Nc1ccc(NC(=O)c2cccs2)cc1,n,n,n,n,n
COCCNC(=O)c1ccccc1NC(=O)COc1ccccc1,n,n,n,n,n
CN(CC(=O)Nc1ccc(N2CCOCC2)cc1)C(=O)CCNC(=O)c1ccc(Br)cc1,n,n,n,49.9,n
SMILES,APOBEC3A inh,GRK2 inh,APOBEC3G inh,VLA-4 inh,VLA-4 mod pick
O=[N+]([O-])c1ccc(-n2ccnc2)cc1,n,n,n,n,x
COc1ccc(C(=O)CSc2nnc3ccc(-c4ccccn4)nn23)cc1,n,n,n,n,x
OCC[C@@H]1C[C@H](O)[C@@H](O)[C@@]2(OCc3ccccc32)O1,n,n,n,n,x
COC(=O)C1=C(C(=O)OC)[C@@H]2N(Cc3ccccc3)c3ccccc3[C@@]23C[C@@H](C(=O)OC)N(C(=O)NC(C)(C)C)C3=N1,n,n,n,n,x
COC(=O)CNc1cc(S(=O)(=O)N2CCCCC2)ccc1Oc1ccc(C(=O)OC)cc1,n,n,n,n,x
OC[C@H]1O[C@@H](n2cnc3c(Nc4ccccc4)ncnc32)[C@H](O)[C@@H]1O,n,n,n,n,n
O=C(Nc1cccc(Cl)c1)OCc1cnc(Cl)s1,n,n,n,n,n
CCOC(=O)c1nn(-c2ccc(F)cc2)c(=O)cc1OCC(=O)Nc1cccc(C)c1,n,n,n,n,x
COc1ccccc1C(=O)Nc1ccccc1N1CCN(S(C)(=O)=O)CC1,n,n,n,n,x
COc1cc(-c2nc3ccccn3c2/N=C/c2cc(OC)c(OC)c(OC)c2)ccc1O,n,n,n,n,x
CCN(CC(=O)Nc1ccc(N2CCOCC2)cc1)CC(=O)NC(C)(C)C,n,n,n,n,n
O=C(Nc1ccccc1Sc1ccccc1)c1ccccc1F,n,n,n,n,x
Cn1c2ccccc2c2ncn(Cc3ccco3)c(=O)c21,n,n,n,55.3,n
